# A number with no mark means an inactive call. Records with an inconclusive call do not appear. Where a call stands in place of a potency, no number is given. The source made the active and inactive calls. Calls come from the whole dose curve; as a rule, active = well fitted curve in the direction sought with a large enough effect; inconclusive = small, poorly fitted or top-dose-only effect, or another doubt; inactive = no such curve, though single readings can be large; an effect the other way counts as inactive or inconclusive.
# How the values were obtained:
# [1] = tested on: Zika virus NS2B-NS3 protease (unlinked complex); assay: Primary screen GU Rhodamine qHTS for Zika virus inhibitors: Unlinked NS2B-NS3 protease assay (AID 1347159); note: nearly all actives have a fitted effect of over 60% in size
# In short: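 Noncovalent NS2B hydrophilic domain/NS3 protease complex (25 nM final) in 10 mM Tris-HCl pH 8.0, 0.01% Tween 20, preincubated 15 min with compounds (up to 114 microM), then 1.5 microM Rhodamine110 substrate. Fluorescence change over 15 min fitted to 4-parameter Hill.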
# [2] = tested on: Zika virus NS2B-NS3 protease (linked construct); assay: Primary screen NINDS Rhodamine qHTS for Zika virus inhibitors (AID 1347160); note: nearly all actives have a fitted effect of over 55% in size
# In short: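 Purified NS2B-NS3 protease with the NS2B hydrophilic domain joined by a flexible linker (25 nM) in 10 mM Tris-HCl pH 8.0, 0.01% Tween 20, preincubated 15 min at RT with compound; Rhodamine110 peptide substrate 1.5 µM; fluorescence change over 15 min; 4-parameter Hill fit.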
# [3] = target: Glutathione peroxidase 1 (Homo sapiens) (UniProt P07203); assay: Primary qHTS Assay for Inhibitors of Recombinant Selenoprotein Glutathione Peroxidase 1 (GPX1) (AID 1845191); note: nearly all actives have a fitted effect of over 65% in size
# Glutathione peroxidase 1 (Homo sapiens), sequence (P07203 whole entry, looked up): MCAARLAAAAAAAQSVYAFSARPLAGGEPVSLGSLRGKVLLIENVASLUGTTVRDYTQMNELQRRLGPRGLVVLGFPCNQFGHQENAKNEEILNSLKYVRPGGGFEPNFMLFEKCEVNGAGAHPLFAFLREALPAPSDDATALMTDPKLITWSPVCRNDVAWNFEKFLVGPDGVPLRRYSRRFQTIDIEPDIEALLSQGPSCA
# In short: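 Recombinant GPX1 (10 nM final) was preincubated with compound for 30 min at room temperature, then reacted with 1 mM GSH, 0.5 mM CHP, 0.5 mM NADPH and 100 nM glutathione reductase; NADPH fluorescence (340/450 nm) was read at 0 and 15 min.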
# [4] = target: Luciferin 4-monooxygenase (Photinus pyralis) (UniProt P08659); assay: Primary firefly luciferase (FLuc) qHTS assay for identification of artifact compounds. (AID 1845220); details: outcome: dose series up to 54.1 µM unless noted; note: nearly all actives have a fitted effect of over 60% in size
# In short: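 In this counter-screen for luciferase artifacts, test compounds met substrate (10 uM each luciferin and ATP) before 10 nM enzyme started the reaction. Light output was measured 5 min later.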
# [5] = Primary fluorescence-based thiol-reactive (MSTI) qHTS assay for identification of artifact compounds. (AID 1845221); note: nearly all actives have a fitted effect of over 65% in size; note: potency is the fitted concentration of half-maximal effect
# In short: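 MSTI probe at 4 uM final in 2% DMSO/PBS pH 7.4; compounds, 1 h at room temperature in dark. Fluorescence Ex/Em 525/598 nm, normalised to Acetyl-MSTI and MSTI, fitted to 4-parameter Hill.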
# [6] = tested on: Nanoluciferase (engineered Oplophorus gracilirostris luciferase); assay: Primary Nanoluciferase (NLuc) qHTS assay for identification of artifact compounds. (AID 1845222);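 note: NLuc secreted into diluted conditioned medium of S16 cells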
# In short: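 Using secreted nanoluciferase in S16 culture medium (0.22 um filtered, 1:55 dilution), compounds were preincubated 15 min at RT. Signal was generated with Nano-Glo reagent (1:100) over 5 min.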
# [7] = tested on: NIH3T3; assay: Cytotoxic Profiling of Annotated Libraries Using Quantitative High-Throughput Screening (AID 1296008); details: Five cell lines viability, CellTiter-Glo ATP luminescence, 48-72 h; max response: active compounds read low; note: nearly all actives have a fitted effect of over 60% in size; note: potency is the fitted concentration of half-maximal effect
# In short: (§1)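 Compounds were pin-transferred onto cells and incubated 48 or 72 hr at 37 degree Celsius, 95% humidity. CellTiter-Glo was added, plates sat 10 min at room temperature, then ATP-coupled luminescence was imaged as the viability read-out.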
# [8] = tested on: C33A; assay: Primary qHTS to identify gynecologic anti-cancer compounds using libraries of approved drugs and bioactive compounds (AID 1345084); details: Gynecologic cancer cell panel viability, ATPlite luminescence, 48 h; series mostly up to 57.5 µM; note: nearly all actives have a fitted effect of over 55% in size
# In short: (§2)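 Cells, 1,000 per well, plated 16 h, then exposed 48 h at 37 C to compounds. Viability by ATPlite luminescence after 15 min at room temperature.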
# [9] = tested on: CASKI; assay: as above; details: Gynecologic cancer cell panel viability, ATPlite luminescence, 48 h; series mostly up to 57.5 µM
# In short: as §2
# [10] = tested on: Es-2; assay: as above; details: Gynecologic cancer cell panel viability, ATPlite luminescence, 48 h; series mostly up to 57.5 µM
# In short: as §2
# [11] = tested on: Hek293T; assay: as above; details: Gynecologic cancer cell panel viability, ATPlite luminescence, 48 h, control line for the selectivity index; series mostly up to 57.5 µM
# In short: as §2
# [12] = tested on: JEG-3; assay: as above; details: Gynecologic cancer cell panel viability, ATPlite luminescence, 48 h; series mostly up to 57.5 µM
# In short: as §2
# [13] = tested on: OV90; assay: as above; details: Gynecologic cancer cell panel viability, ATPlite luminescence, 48 h; series mostly up to 57.5 µM
# In short: as §2
# [14] = tested on: PA-1; assay: as above; details: Gynecologic cancer cell panel viability, ATPlite luminescence, 48 h; series mostly up to 57.5 µM
# In short: as §2
# [15] = tested on: Tov-21-G; assay: as above; details: Gynecologic cancer cell panel viability, ATPlite luminescence, 48 h; series mostly up to 57.5 µM
# In short: as §2
# [16] = tested on: Tov112D; assay: as above; details: Gynecologic cancer cell panel viability, ATPlite luminescence, 48 h; series mostly up to 57.5 µM
# In short: as §2
# [17] = target: Calcium and integrin-binding protein 1 (Homo sapiens) (UniProt Q99828); assay: Primary qHTS for Identification of Calcium Integrin Binding Protein 1 (CIB1) Competitor (AID 1508620);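 note: GST tagged CIB1 binding a fluorescein labelled alphaIIb integrin peptide tracer; top concentration of the series differs between compounds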
# Calcium and integrin-binding protein 1 (Homo sapiens), sequence (Q99828 whole entry, looked up): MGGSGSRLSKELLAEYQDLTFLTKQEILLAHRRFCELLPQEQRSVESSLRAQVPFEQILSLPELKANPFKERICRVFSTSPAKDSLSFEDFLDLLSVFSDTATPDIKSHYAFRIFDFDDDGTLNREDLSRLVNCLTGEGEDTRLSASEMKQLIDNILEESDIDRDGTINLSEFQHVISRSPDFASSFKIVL
# In short: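 Fluorescence polarization competition: CIB1-GST (1 uM final) preincubated with compound 15 min at room temperature, then FITC-labeled alphaIIb peptide (100 nM final) added for another 15 min. Polarization read at Ex 480/Em 540.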
# [18] = target: Phospholipid hydroperoxide glutathione peroxidase GPX4 (Homo sapiens) (UniProt P36969); assay: Primary qHTS Assay for Inhibitors of Recombinant Selenoprotein Glutathione Peroxidase 4 (GPX4) (AID 1845192); note: nearly all actives have a fitted effect of over 65% in size
# Phospholipid hydroperoxide glutathione peroxidase GPX4 (Homo sapiens), sequence (P36969 whole entry, looked up): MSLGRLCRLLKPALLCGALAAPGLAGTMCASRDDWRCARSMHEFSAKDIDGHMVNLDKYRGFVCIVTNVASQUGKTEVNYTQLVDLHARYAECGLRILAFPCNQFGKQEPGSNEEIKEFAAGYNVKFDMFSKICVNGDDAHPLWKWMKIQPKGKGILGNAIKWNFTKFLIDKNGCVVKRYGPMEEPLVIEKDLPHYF
# In short: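 GR-coupled readout: 100 nM GR, 1 mM GSH, 0.5 mM NADPH; NADPH fluorescence (ex 340/em 450 nm) read at t=0 and after 15 min RT. GPX4 200 nM, preincubated 30 min with compound; substrate 0.5 mM CHP.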
# [19] = Primary redox qHTS assay for identification of artifact compounds. (AID 1845223)
# In short: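 Amplex Red (25 uM) and HRP (250 mU/mL) in HBSS, with compounds for 15 min, then 250 uM DTT for 30 min, room temperature, dark. Fluorescence 525/598 nm read; normalized to DMSO and 10 uM DA3003; Hill fit.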
# [20] = tested on: HaCat; assay: Cytotoxic Profiling of Annotated Libraries Using Quantitative High-Throughput Screening (AID 1296008); details: Five cell lines viability, CellTiter-Glo ATP luminescence, 48-72 h; max response: active compounds read low; note: nearly all actives have a fitted effect of over 60% in size; note: potency is the fitted concentration of half-maximal effect
# In short: as §1
smiles,measurement,setting,value
CC(C)[C@H](NC(=O)c1nn(Cc2ccc(F)cc2)c2ccccc12)C(N)=O,Potency,[1],inactive
same,Potency,[2],inactive
same,Potency,[3],inactive
same,outcome,[4],inactive
same,Potency,[5],inactive
same,Potency,[6],inactive
same,max response,[7],-27.5%
same,Potency,[8],inactive
same,Potency,[9],inactive
same,Potency,[10],inactive
same,Potency,[11],inactive
same,Potency,[12],inactive
same,Potency,[13],inactive
same,Potency,[14],inactive
same,Potency,[15],inactive
same,Potency,[16],inactive
C[C@]12CC[C@@H](O)C[C@@H]1CC[C@@H]1[C@@H]2CC[C@]2(C)C(=O)[C@@H](Br)C[C@@H]12,Potency,[1],inactive
same,Potency,[2],inactive
same,Potency,[17],inactive
same,Potency,[3],inactive
same,Potency,[18],inactive
same,outcome,[4],inactive
same,Potency,[5],inactive
same,Potency,[6],inactive
same,Potency,[19],inactive
same,outcome,[20],inactive
same,Potency,[8],inactive
same,Potency,[9],inactive
same,Potency,[10],inactive
same,Potency,[11],inactive
same,Potency,[12],inactive
same,Potency,[13],inactive
same,Potency,[14],inactive
same,Potency,[15],inactive
same,Potency,[16],inactive
COC(=O)C12C(=O)C(C)(O)C(=O)C1(C)C(C)=CC1C3(C=O)CCC(OC(C)=O)C(C)(C)C3CCC12C (stereo unspecified),Potency,[17],inactive
same,Potency,[3],inactive
same,Potency,[18],inactive
same,outcome,[4],inactive [at 25.7 µM]
same,Potency,[5],inactive
same,Potency,[6],inactive
same,Potency,[19],inactive
same,max response,[20],-17.3%
same,max response,[7],-2.03%
same,Potency,[8],inactive
same,Potency,[9],inactive
same,Potency,[10],inactive
same,Potency,[11],inactive
same,Potency,[12],inactive
same,Potency,[13],inactive
same,Potency,[14],inactive
same,Potency,[15],inactive
same,Potency,[16],inactive
CC1CCCC(O)CCC/C=C/c2cc(O)cc(O)c2C(=O)O1 (stereo unspecified),Potency,[17],inactive
same,Potency,[18],inactive
same,outcome,[4],inactive
same,Potency,[5],1.85 µM (active)
same,Potency,[6],inactive
same,Potency,[19],inactive
same,max response,[20],0.224%
same,Potency,[7],8.05 µM (active)
same,Potency,[9],inactive
same,Potency,[10],inactive
same,Potency,[11],inactive
same,Potency,[12],inactive
same,Potency,[13],inactive
same,Potency,[14],inactive
same,Potency,[15],inactive
same,Potency,[16],inactive
CCCN(CCC)CCc1ccc(OC)c(OCCc2ccccc2)c1,Potency,[1],inactive
same,Potency,[2],inactive
same,Potency,[3],inactive
same,Potency,[18],inactive
same,outcome,[4],inactive
same,Potency,[5],inactive
same,Potency,[6],inactive
same,Potency,[19],inactive
same,max response,[20],-13.9%
same,max response,[7],1.81%
same,Potency,[8],inactive
same,Potency,[9],inactive
same,Potency,[10],inactive
same,Potency,[11],inactive
same,Potency,[12],inactive
same,Potency,[14],inactive
same,Potency,[15],inactive
same,Potency,[16],inactive
C[C@@H]1CCC2[C@@H](C)C(=O)OC3O[C@@]4(C)CCC1[C@]32OO4 (stereo partly specified),Potency,[1],inactive
same,Potency,[2],inactive
same,Potency,[17],inactive
same,Potency,[18],inactive
same,outcome,[4],inactive
same,Potency,[5],inactive
same,Potency,[6],inactive
same,Potency,[19],inactive
same,max response,[20],-1.21%
same,max response,[7],-13.5%
same,Potency,[8],inactive
same,Potency,[9],inactive
same,Potency,[10],inactive
same,Potency,[11],inactive
same,Potency,[12],inactive
same,Potency,[13],inactive
same,Potency,[14],inactive
same,Potency,[15],inactive
same,Potency,[16],inactive

# — PubChem BioAssay (NCATS)
